Screening results as filed in PubChem.
TRPML1 agonist: activates the human TRPML1 channel; Q9GZU1; TRPML1-expressing cells, Ca2+ dye fluorescence, FDSS; activation, % (no concentration beside the values); 410,000 tested, 0.12% active; AID 624414; in the data active means activation above about 50%; inconclusive means mostly about 30% to 49%; further: 0% is about no effect
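Agonist activity was taken from a 110 s kinetic Ca2+ dye read on the FDSS after pinning compounds onto TRPML1-DL cells. The cells were seeded at 1,500/well with Tet inducer, incubated about 16 h, then dye-loaded at room temperature.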
TRPV1 PAM: human TRPV1 potentiation | TRPV1-expressing cells, Fluo-8 calcium influx, capsaicin EC20 potentiation | potentiation, % at 8.33 µM | 320,000 tested, 0.02% active; in the data active means potentiation above about 80%; inconclusive means between about 30% and that limit; further: 0% is about no effect
Target sequence (Q8NER1 whole entry, looked up): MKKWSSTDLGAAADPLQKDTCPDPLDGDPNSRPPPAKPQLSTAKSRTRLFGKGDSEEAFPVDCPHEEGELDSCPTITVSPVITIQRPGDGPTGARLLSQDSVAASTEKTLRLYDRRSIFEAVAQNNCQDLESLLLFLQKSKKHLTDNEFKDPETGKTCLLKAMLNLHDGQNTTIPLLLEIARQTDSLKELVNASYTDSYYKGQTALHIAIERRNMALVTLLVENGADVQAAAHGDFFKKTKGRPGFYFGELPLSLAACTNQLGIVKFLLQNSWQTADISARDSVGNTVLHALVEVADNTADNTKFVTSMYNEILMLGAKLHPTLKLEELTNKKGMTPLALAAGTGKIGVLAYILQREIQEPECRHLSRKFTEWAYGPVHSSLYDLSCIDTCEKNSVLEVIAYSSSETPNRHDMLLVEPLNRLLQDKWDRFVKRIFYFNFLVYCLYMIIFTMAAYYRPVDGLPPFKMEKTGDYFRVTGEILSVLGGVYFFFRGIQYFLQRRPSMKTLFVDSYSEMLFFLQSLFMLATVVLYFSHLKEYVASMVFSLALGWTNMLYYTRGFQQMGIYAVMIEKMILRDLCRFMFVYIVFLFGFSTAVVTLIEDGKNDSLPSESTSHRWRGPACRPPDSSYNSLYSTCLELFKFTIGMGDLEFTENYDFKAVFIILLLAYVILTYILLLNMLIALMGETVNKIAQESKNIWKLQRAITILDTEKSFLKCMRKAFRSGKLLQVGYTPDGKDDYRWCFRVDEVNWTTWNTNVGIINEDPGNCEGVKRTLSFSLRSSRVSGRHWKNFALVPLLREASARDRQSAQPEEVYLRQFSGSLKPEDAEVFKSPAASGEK
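Fluo-8 calcium influx in TRPV1-expressing cells, kinetic read (ex 480/em 520 nm). Compound added and read 3 min for agonist activity, followed by capsaicin at EC20 final and 2 min further read for enhancement.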
hERG WT inh: KCNH2 (human, wildtype) channel inhibition. activity change, % at 1.84 µM. AID 720551. Q12809. 340,000 tested, 0.37% active. U2OS, BacMam KCNH2, thallium flux FluxOr; stronger effect = lower value;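 active means maximum activity change below -70%; inconclusive means maximum activity change between -70% and -50%; inactive means maximum activity change above -50%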; further: on the % scale 0 is the no-effect control and ±100 the full control effect
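U2OS cells transduced with wild-type KCNH2 virus are loaded with FluxOr dye for 45 min, and thallium flux is measured in kinetic reads before and after stimulation buffer. Rate constants are normalized to DMSO controls.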
TRPML1 inh: inhibitors of human TRPML1 channel | Q9GZU1 | activity change, negative = inhibition, % (test concentration not listed) | 390,000 tested, 0.02% active | TRPML1-inducible cells, Ca2+ dye fluorescence, FDSS; stronger effect = lower value; inhibition of EC80 agonist-evoked calcium signal | AID 624415; in the data active means activity change below about -50%; inconclusive means between about -30% and that limit;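 further: stimulus is agonist 54-4 at its EC80 concentration; on the % scale 0 is the no-effect control and ±100 the full control effect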
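Calcium fluorescence in TRPML1-DL cells induced overnight with Tet: a 110 s read after compound pin addition, then a 110 s antagonist read after challenge with 54-4 at 4 uM final (EC80).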
KCNH2 3.1 inh: KCNH2 3.1 (human) potassium channel inhibition; 340,000 tested, 0.95% active; AID 720553; activity change, % (tested at about 1.8 µM); U2OS KCNH2 3.1, thallium flux FluxOr; stronger effect = lower value;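 active means maximum activity change below -70%; inconclusive means maximum activity change from -70% to -50%; inactive means maximum activity change above -50%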;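 further: thallium influx rate constant from kinetic fluorescence after stimulation buffer; on the % scale 0 is the no-effect control and ±100 the full control effect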
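U2OS cells transduced with KCNH2 3.1 mutant virus (1.77 x 10^8 /mL, 4 h), plated overnight at 37 C, loaded 45 min with FluxOr dye plus Red40 quencher. Thallium flux rate constant from kinetic reads after stimulation buffer, normalised to controls.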
TRPV1 ag: human TRPV1 agonism; activation, % at 8.33 µM; AID 540275; Q8NER1; TRPV1-expressing cells, Fluo-8 calcium influx, agonist mode; 320,000 tested, 0.19% active; in the data active means activation above about 80%; inconclusive means between about 30% and that limit; further: 0% is about no effect
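Fluo-8 calcium influx in TRPV1-expressing cells, kinetic read (ex 480/em 520 nm). Compound added and read 3 min for agonist activity, followed by capsaicin at EC20 final and 2 min further read for enhancement.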
An asterisk follows results filed as active. The list is not random: actives were taken first. Their share in the collection is about 1.3%.

COc1ccc(C(=O)NC(=S)Nc2ccc3oc(=O)ccc3c2)cc1OC was read as TRPML1 agonist -1, TRPV1 PAM 5, hERG WT inh -3, TRPML1 inh -11, KCNH2 3.1 inh -99* and TRPV1 ag -2.
`Cc1cccc(C)c1OCCn1c(C2CC(=O)N(Cc3ccc(F)cc3)C2)nc2ccccc21` (configuration not stated) gave TRPML1 agonist -1 and TRPML1 inh 4.
`CCN(CC)c1ccc(NC(=O)c2cccn2-c2nnc(N3CCCCC3)s2)c(C)c1` gave TRPML1 agonist 10 and TRPML1 inh -17.
`CC(C)N(CCNCC(O)COc1ccc(C(C)(C)c2ccccc2)cc1)C(C)C` (configuration not stated) gave TRPML1 agonist 2, TRPV1 PAM 0, hERG WT inh -96*, TRPML1 inh 6, KCNH2 3.1 inh inconclusive and TRPV1 ag 2.
Screening CCOC(=O)C1(Cc2cccc(OC)c2)CCN(Cc2cc(OC)ccc2OC)CC1 returned TRPML1 agonist 3, TRPV1 PAM -1, hERG WT inh 20, TRPML1 inh -13, KCNH2 3.1 inh inconclusive and TRPV1 ag 3.
For COc1ccc(Cl)cc1S(=O)(=O)n1ccnc1C(C)C the results were TRPML1 agonist 0, TRPV1 PAM -22, hERG WT inh 2, TRPML1 inh -7, KCNH2 3.1 inh -83* and TRPV1 ag 22.
For COc1ccc(N2C(=O)CN=C2Nc2nc(C)cc(C)n2)cc1OC the results were TRPML1 agonist 1, TRPV1 PAM 0, hERG WT inh -2, TRPML1 inh 21, KCNH2 3.1 inh -149* and TRPV1 ag 2.
For COc1cccc(NC(=O)COC(=O)c2c(NC(C)=O)sc(C)c2C)c1 the results were TRPML1 agonist 0, TRPV1 PAM 6, hERG WT inh -73*, TRPML1 inh 9, KCNH2 3.1 inh 1 and TRPV1 ag -2.
Screening O=C(C[n+]1cc(Br)cc(Br)c1)c1cccc([N+](=O)[O-])c1 returned TRPML1 agonist 1, TRPV1 PAM -7, hERG WT inh -9, TRPML1 inh -1, KCNH2 3.1 inh -80* and TRPV1 ag -3.
Screening O=C1CCc2cc(S(=O)(=O)NC(C(=O)N3CCN(c4ccccn4)CC3)c3ccccc3)ccc2N1 (configuration not stated) returned TRPML1 agonist -1, TRPV1 PAM 7, hERG WT inh -117*, TRPML1 inh -1, KCNH2 3.1 inh -8 and TRPV1 ag -4.
`CCCCn1c(/C=C/c2ccco2)nc2ccccc21` gave TRPML1 agonist 2, TRPV1 PAM -2, hERG WT inh -1, TRPML1 inh -12, KCNH2 3.1 inh 0 and TRPV1 ag 1.
Screening O=C(Oc1cccc(NC(=O)c2ccccc2Cl)c1)c1ccc([N+](=O)[O-])cc1 returned TRPML1 agonist -1, TRPV1 PAM inconclusive, hERG WT inh -186*, TRPML1 inh -4, KCNH2 3.1 inh -13 and TRPV1 ag 0.
Screening CCC(=O)Nc1ccc(-c2nn3c(C)nnc3s2)cc1C returned TRPML1 agonist 0, TRPV1 PAM 1, hERG WT inh -22, TRPML1 inh 1, KCNH2 3.1 inh -115* and TRPV1 ag 1.
Screening Cc1ccc(CN2CC[C@H]3C=CCc4cccc(c43)C2)cc1 returned TRPML1 agonist 1, TRPV1 PAM 3, TRPML1 inh 0 and TRPV1 ag 8.
COc1ccc(/C(O)=C/C(=O)C(=O)Nc2c(C)n(C)n(-c3ccccc3)c2=O)cc1 was read as TRPML1 agonist 0, TRPV1 PAM -4, hERG WT inh -119*, TRPML1 inh 13, KCNH2 3.1 inh 31 and TRPV1 ag 2.
Screening Cc1cc(C)c(CN2CCN(Cc3ccc(C)o3)C(CCO)C2)c(-n2cccn2)c1 (configuration not stated) returned TRPML1 agonist -1, TRPV1 PAM -12, hERG WT inh -23, TRPML1 inh -2, KCNH2 3.1 inh -72* and TRPV1 ag 11.
For Cc1ccc(Nc2ncnc3c2oc2ccccc23)cc1 the results were TRPML1 agonist 2, TRPV1 PAM -6, hERG WT inh -2, TRPML1 inh -6, KCNH2 3.1 inh -1 and TRPV1 ag 93*.
`O=C(C[N+]1(CC(O)c2ccccc2)CCOCC1)c1ccccc1` (configuration not stated) gave TRPML1 agonist 0.
Screening O=C(Nc1nccs1)[C@@H]1CC=C[C@@H]2CCN(C3CC3)C(=O)[C@@H]21 returned TRPML1 agonist -1.
Cc1cc2c(NC(=O)Nc3ccc(C(F)(F)F)cc3)cccc2nn1 was read as TRPML1 agonist 0, TRPV1 PAM -3, hERG WT inh 0, TRPML1 inh 19, KCNH2 3.1 inh -7 and TRPV1 ag 82*.
`O=C(CN1CCN(C/C=C/c2ccccc2)CC1)Nc1ccccc1C(=O)NC1CC1` gave TRPML1 agonist 0, TRPV1 PAM -13, hERG WT inh -91*, TRPML1 inh 7, KCNH2 3.1 inh -112* and TRPV1 ag 2.
`Cc1noc(C)c1COc1ccccc1C(=O)NNC(=O)c1ccccc1` gave TRPML1 agonist 0, TRPV1 PAM -9, hERG WT inh -2, TRPML1 inh 8, KCNH2 3.1 inh 9 and TRPV1 ag inconclusive.
`COC(=O)c1cc(S(=O)(=O)NCc2ccccc2Cl)c[nH]1` gave TRPML1 agonist -1, TRPV1 PAM -3, hERG WT inh 27, TRPML1 inh 14, KCNH2 3.1 inh 0 and TRPV1 ag -1.
`CCOC(=O)[C@H]1[C@H]2COc3ccc(Br)cc3[C@@H]2N2C(=O)c3ccc(F)cc3NC(=O)[C@@]12C` gave TRPML1 agonist 2, TRPV1 PAM 28, hERG WT inh 17, TRPML1 inh 1, KCNH2 3.1 inh -32 and TRPV1 ag inconclusive.
`COC(=O)C1=C[C@@H](C(=O)OC)[C@@H]2C3=C(C(=O)[C@@]2(CC(C)C)NC(=O)c2ccccc2)[C@H](C)n2c(=O)n(-c4ccccc4)c(=O)n2[C@@H]3C1` gave TRPML1 agonist 1 and TRPML1 inh 0.
`CCCC(=O)NC(c1ccccc1Cl)c1ccc2cccnc2c1O` (configuration not stated) gave TRPML1 agonist 1, TRPV1 PAM 5, hERG WT inh -17, TRPML1 inh 10, KCNH2 3.1 inh -97* and TRPV1 ag -1.
`CCc1ccc(/C=C\C(=O)N2CCCC2)cc1` gave TRPML1 agonist 1, hERG WT inh 2, TRPML1 inh 0 and KCNH2 3.1 inh 13.
`CC(=O)c1cccc(NC(=O)c2ccc(OC3CSC3)cc2)c1` gave TRPML1 agonist -1, TRPV1 PAM -6, hERG WT inh 3, TRPML1 inh -3, KCNH2 3.1 inh -5 and TRPV1 ag 113*.
